Values joined by “and” are separate entries in the source; they are usually repeats but may differ in a detail not shown here. Equal values may be shown once. Out of some 410,000 compounds screened, about 7,200 (1.8%) were called active. Another 7% or so got no clear call; they are omitted. Only a selection was taken, and actives are over-represented in it overall. Unmarked numbers belong to inactive results. Calls come from the whole dose curve; as a rule, active = well fitted activation curve with a large enough effect; inconclusive = small, poorly fitted or top-dose-only effect, or another doubt; inactive = no such curve, though single readings can be large or run the other way.
Assay: qHTS of TDP-43 Inhibitors; note: nearly all actives have a fitted effect of over 50% in size; for growth rescue (activation): % of control where 0% means no effect
Conditions: TDP-43 expressing yeast growth rescue, BacTiter-Glo, 24 h; series mostly up to 46.1 µM; growth rescue (activation): at the top concentration
How it was run: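 Cell-based yeast growth screen: TDP-43 expression induced in galactose, inoculum OD600=0.02 after raffinose pregrowth to mid-log. Read-out BacTiter-Glo luminescence at 24 hr, 30 deg C; inhibition of toxicity seen as signal increase.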
Potency is the fitted concentration of half-maximal effect.

| Compound | growth rescue (activation) | Potency |
| --- | --- | --- |
| Cc1ccccc1OCC(=O)Nc1ccc(N2CCN(C(=O)C(C)C)CC2)c(Cl)c1 | – | 25.1 µM (active) |
| CCOC(=O)c1ccc(NC(=O)CC2C(=O)N(c3ccccc3)C(=O)N2Cc2cccs2)cc1 (stereo unspecified) | 11.2% | – |
| CCOC(=O)c1ccc(N2C(=O)CC(Sc3nc(O)c(CC)c(=O)[nH]3)C2=O)cc1 (stereo unspecified) | 8.69% | – |
| COCCNC(=O)CSc1c(C)cnc2c1c(=O)n(C)c(=O)n2C | 12.2% | – |
| O=C(c1cc(COc2cccc(C(F)(F)F)c2)on1)N1CCSCC1 | – | 22.4 µM (active) |
| CCC(c1nnnn1-c1ccc2c(c1)OCCO2)N1CCN(c2ccc(C(F)(F)F)cn2)CC1 (stereo unspecified) | – | 22.4 µM (active) |
| CCOc1ccc(N2CC(c3nc4ccccc4n3CCOc3ccc(OC)cc3)CC2=O)cc1 (stereo unspecified) | 13.9% | – |
| O=C1Nc2ccc([N+](=O)[O-])cc2C1=Nc1cccc(CO)c1 | -7.38% | – |
| COc1ccc(C)cc1Nc1nc2ccccc2c2nnc(C)n12 | 14.7% | – |
| Cc1nnc(SCC(=O)Nc2cccc(N)c2)n1-c1ccccc1 | 7.19% | – |
| COc1cccc(-c2nnc(SCC(=O)N3CCC(C)CC3)o2)c1 | 42.2% | – |
| CCNC(=O)Cn1nc(C)n2c(cc3c(OC)cccc32)c1=O | 18.2% | – |
| COc1ccc(C2=NS(=O)(=O)N(C)C(C(=O)N(C)Cc3ccccc3)=C2)cc1 | 23.4% | – |
| COCCCNc1ccn2nc(-c3ccc(CC(C)C)cc3)cc2n1 | – | 17.8 µM (active) |
| Cn1c(=O)c2[nH]c(NCC3CCCO3)nc2n(-c2ccccc2)c1=O (stereo unspecified) | 0.787% | – |
| CCCCCn1c(=O)[nH]c2cc(C(=O)Nc3cc(C)cc(C)c3)ccc2c1=O | 9.06% | – |
| Cc1c(Cl)cccc1NC(=O)Cn1cc(C(=O)c2cccs2)c2ccccc21 | 22.8% | – |
| Cc1c(CNC2CCCCC2)c(C(=O)O)c(C)n1Cc1cccc(Cl)c1 | -1.7% | – |
| CCCCNC(=O)CSc1nc2cc3c(cc2c(=O)n1CCCCCC(=O)NCc1ccc2c(c1)OCO2)OCO3 | 18.1% | – |
| CCOC(=O)c1cc2c(ccn2C)n1CC(=O)N1CCC(C)CC1 | – | 35.5 µM (active) |
| CCc1ccc(NC(=O)CCS(=O)(=O)c2cc3c(cc2Cl)NC(=O)CO3)cc1 | 5.16% | – |
| COC(=O)c1sc2ncccc2c1-n1c(C)ccc1C | 22.8% | – |
| O=C(NC1(C(F)(F)F)NC(=O)N(Cc2cccnc2)C1=O)c1ccccc1Cl (stereo unspecified) | 5.43% | – |
| COc1ccccc1N1CCN(S(=O)(=O)CCNC(=O)COc2ccc(F)cc2)CC1 | 5.6% | – |

| Compound | growth rescue (activation) | Potency |
| --- | --- | --- |
| COC(=O)c1c(NC(=O)c2cc(=O)c3c(C)cc(C)cc3o2)sc2c1CCCC2 | 0% | – |
| CC1CCN(Cc2nc(-c3ccc(Cl)cc3)no2)CC1 | -5.38% | – |
| O=C(NCCc1ccccc1)c1ccc2c(c1)N(Cc1ccc(F)cc1)C(=O)c1ccccc1S2(=O)=O | 3.53% | – |
| COc1ccc(Nc2ncc3c(n2)CCN(C(=O)OC(C)(C)C)C3)cc1 | – | 14.1 µM (active) |
| CCOc1cccc2cc(-c3cn4c(n3)sc3cc(C)ccc34)c(=O)oc12 | 6.67% | – |
| Cn1c(=O)c2c(n3c4ccccc4nc13)NC(=O)CC2c1cccc(Cl)c1 (stereo unspecified) | -15.9% | – |
| O=S(=O)(Nc1ccc(OC(F)(F)F)cc1)c1cccc2nonc12 | – | 11.2 µM (active) |
| Cc1ccc(OCC(=O)Nc2ccc(Cl)c(-c3nc4ccccc4[nH]3)c2)cc1C | – | 22.4 µM (active) |
| CCN(C(=O)Cn1c(=O)nc(-c2ccccc2)c2cc(Cl)ccc21)c1cccc(C)c1 | 18.1% | – |
| CCN(CC)c1ccc(NS(=O)(=O)c2cc(-c3cc(C)no3)ccc2C)c(C)c1 | -14.9% | – |
| O=C(Cc1ccc(Cl)cc1)NCC(c1cccs1)S(=O)(=O)c1ccc(Cl)cc1 (stereo unspecified) | 0.548% [at 9.22 µM] | – |
| Cc1c(Br)ccc(NC(=O)COc2ccccc2C(N)=O)c1C | 10.9% [at 9.22 µM] | – |
| Cc1ccc(CN2CCC(CNC(=O)c3cnn(-c4ccc(C)cc4)c3C3CCN(C(=O)OC(C)(C)C)CC3)CC2)cc1 | -10.7% | – |
| COc1ccc2c(c1)CCC/C2=N\OC(=O)c1ccccc1F | – | 11.2 µM (active) |
| O=C(C(=O)N1CCC(c2ccccc2)CC1)c1ccccc1 | – | 12.6 µM (active) |
| O=C(Nc1nnc(-c2ccc(Cl)cc2)o1)c1ccccc1Br | – | 7.08 µM (active) |
| O=C(CNC(=O)Cc1ccccc1)NCC(=O)OCC(=O)c1ccccc1Cl | -11.4% | – |
| COc1ccc(C2c3c(oc4ccccc4c3=O)C(=O)N2Cc2ccc3c(c2)OCO3)cc1 (stereo unspecified) | -8.02% | – |
| CCCn1c2ccccc2c2cnn(CC(=O)NCC3CCN(Cc4ccc(C)cc4)CC3)c(=O)c21 | -16.2% | – |
| CC(CNC(=O)c1nnc(Cc2cccc(F)c2)o1)c1ccccc1 (stereo unspecified) | – | 15.8 µM (active) |
| COc1ccc(-c2csc(Nc3ccccn3)n2)cc1 | – | 3.55 µM (active) |
| CCCCCC(O)c1cccc(OCc2ccc3ccccc3n2)c1 (stereo unspecified) | – | 12.6 µM (active) |
| COc1ccccc1CC(=O)Nc1ccc([N+](=O)[O-])cc1OC | – | 11.2 µM (active) |
| Cc1ccc(C)c(NC(=O)C2CCCN(S(=O)(=O)c3cn(C)cn3)C2)c1 (stereo unspecified) | 16.4% | – |

| Compound | growth rescue (activation) | Potency |
| --- | --- | --- |
| CCc1ccc(NC(=O)c2cc3c(=O)n(Cc4cccnc4)ccc3nc2C)cc1 | 6.57% | – |
| Cc1ccc(CN2CCC(CNC(=O)c3cnn(-c4ccccc4Cl)c3C3CCN(C(=O)OC(C)(C)C)CC3)CC2)cc1 | 0% | – |
| NS(=O)(=O)c1ccc(CCNC(=O)CCCCCn2c(=O)[nH]c3ccccc3c2=O)cc1 | 10.1% | – |
| Cc1ccc(-c2c3c(=O)n(C)c(=O)n(C)c3cn2-n2cnnc2)cc1 | -8.21% | – |
| COc1ccc(CNC(=O)C2CC(c3ccc(C(F)(F)F)cc3)=NO2)cc1 (stereo unspecified) | 22.1% | – |
| O=C(Cn1cc(SCc2cccc(Cl)c2)c2ccccc21)N1CCCCC1 | 21.1% | – |
| Cc1ccccc1Nc1nc(N)nc(COC(=O)CCC(=O)c2ccc(F)cc2)n1 | 4.71% | – |
| CCc1ccccc1NC(=O)CSc1nnc(-c2ccccc2)c(-c2ccccc2)n1 | 11.4% | – |
| C/C(=N/OC(=O)c1c(-c2c(F)cccc2Cl)noc1C)c1cnccn1 | 3.39% | – |
| CCc1ccccc1OCCSc1nc(-c2cccs2)nc2cc(=O)[nH]n12 | 2.88% | – |
| COc1ccc(CNC(=O)c2ccc3c(O)c(S(=O)(=O)c4ccccc4)c(=O)[nH]c3c2)cc1 | 6.56% | – |
| O=C(Nc1ccc(S(=O)(=O)Nc2ncccn2)cc1)C12CC3CC(CC(C3)C1)C2 | -29.9% | – |
| Cc1cccc(Nc2cc(C)nc(-n3nc(C)cc3C)n2)c1 | 20.6% | – |
| CCOC(=O)c1c(NC(=O)Cc2coc3ccc(CC)cc23)sc2c1CCC2 | 9.45% | – |
| Cc1nc(NC(=O)C2CCCCC2)sc1C | – | 12.6 µM (active) |
| COc1ccc(-c2onc(C)c2C)cc1S(=O)(=O)NCC1CCN(Cc2cccc(F)c2)CC1 | 9.63% | – |
| COc1ccc(NC(=O)NC(C)c2c(-n3cccc3)sc(C)c2C)cc1OC (stereo unspecified) | 12.6% | – |
| CCOC(=O)CN1C(=O)C(O)(CC(=O)c2ccccn2)c2ccccc21 (stereo unspecified) | 9.65% | – |
| O=C(COC(=O)/C=C/c1cccc(Cl)c1)NCc1cccs1 | – | 20 µM (active) |
| CS(=O)(=O)N(CC(=O)Nc1ccc(F)cc1)C1CCCCC1 | 14.6% | – |
| Cc1cccc(C(=O)N2c3nc(-c4ccco4)nn3C3(CCCCC3)[C@@H]3CCCC[C@@H]32)c1 | 14.2% | – |
| Cc1ccccc1C(=O)OC1OC(=O)C(Cl)=C1Nc1ccccc1 (stereo unspecified) | – | 22.4 µM (active) |
| CC(C)CC(N=C1NC(C)(C)Cc2ccccc21)C(=O)O (stereo unspecified) | -13.2% | – |
| COc1ccc(CNc2nc(-c3ccc(Cl)cc3)nn2S(=O)(=O)c2ccc(C)cc2)cc1 | 20.8% | – |

| Compound | growth rescue (activation) | Potency |
| --- | --- | --- |
| COc1ccc2c(c1)C=C(C(=O)NCc1cc(Br)ccc1OC)CO2 | 5.98% [at 9.22 µM] | – |
| CCn1nccc1C(=O)Nc1ccc(S(=O)(=O)NC23CC4CC(CC(C4)C2)C3)cc1 | -9.71% | – |
| COc1cccc(C(=O)NCc2ccc3c(c2)CCN3C(=O)c2ccncc2)c1 | 28.9% | – |
| O=C(NCCc1ccccc1)C(=O)NCC(c1ccco1)S(=O)(=O)c1ccccc1 (stereo unspecified) | 11.7% | – |
| Cc1ccc(S(=O)(=O)NCC(=O)N2CCOCCOCCOCCOCC2)cc1 | -6.52% | – |
| O=C(COC(=O)/C=C/c1ccc2c(c1)OCO2)NC1CCS(=O)(=O)C1 (stereo unspecified) | -7.5% | – |
| COc1ccc(-n2cnc3cc(C(=O)NC4CCCC4)ccc32)cc1 | – | 28.2 µM (active) and 17.8 µM (active) |
| CC(=O)Nc1cccc(-c2ccnc3c2CC(C)(C(=O)NCc2ccccc2)O3)c1 (stereo unspecified) | 18.4% | – |
| CC(=O)c1ccc(NC(c2ccc(F)cc2)c2nnc(-c3ccccc3)o2)cc1 (stereo unspecified) | 1.24% | – |
| CCOc1ccc(C(=O)N2CCN(CCc3ccccn3)CC2)cc1 | 19.5% | – |
| O=C(CCc1nc(CN2CCN(S(=O)(=O)c3ccc(Br)cc3)CC2)no1)N1CCCCC1 | -11% | – |
| CCOc1ccc(C(=O)Nc2ccc3nc4c(c(Nc5ccccc5OC)c3c2)CCCC4)cc1 | -14.8% | – |
| O=C(NCC1CCCO1)c1cc2c([nH]c3ccccc32)c(-c2ccc(F)cc2)n1 (stereo unspecified) | 0% | – |
| Cc1ccc(C(=O)N2CCc3cc(CNC(=O)c4ccc(Br)cc4)ccc32)cc1 | -9.12% | – |
| CCOC(=O)C1C(=O)C=C(c2ccc(OC)cc2)CC1c1ccco1 (stereo unspecified) | – | 11.2 µM (active) |
| O=C(Nc1ccc(F)cc1F)c1cnn(-c2ccc(F)cc2)c1-n1cccc1 | 19.2% | – |
| Cc1cccc(N2CCN(C(=O)c3ccc4c(c3)CCN4S(=O)(=O)c3ccccc3)CC2)c1C | 18.4% | – |
| CN1CCN(C2(CNC(=O)COc3ccc(C(C)(C)C)cc3)CCCCC2)CC1 | 4.73% | – |
| O=C1C(=O)N(CC2COc3ccccc3O2)c2ccccc21 (stereo unspecified) | – | 28.2 µM (active) |
| COc1cc(/C(=C/c2ccccc2)c2ccccc2)c2c(c1)oc1ccccc12 | -12.2% | – |
| COc1ccc(Cn2ccnc2SCC(=O)Nc2ccc3c(c2)OCO3)cc1 | 31.9% | – |
| CCc1nnc(SCc2nc(-c3cccc(C)c3)oc2C)c2cc3sc(C)cc3n12 | 9.11% | – |
| CCn1c(=S)[nH]c2sc3c(c2c1=O)CCCCC3 | 7.77% | – |
| COC(=O)c1c(NC(=O)C(C)Oc2ccc(Cl)c(C)c2)sc(C)c1C (stereo unspecified) | 16.4% | – |

— PubChem BioAssay AID652104 (National Center for Advancing Translational Sciences (NCATS), 2013)
